# FEN1 inh: inhibitors of human flap endonuclease 1; P39748; Recombinant FEN1 flap cleavage, fluorescence, 15 min; Potency, µM (top dose mostly 114 µM), without a hit: at the top dose activity change, negative = inhibition, most hits filed as inhibitors; 390,000 compounds, 0.35% hits; AID 588795; note: nearly all actives have a fitted effect of over 65% in size
# Target sequence (P39748 whole entry, looked up): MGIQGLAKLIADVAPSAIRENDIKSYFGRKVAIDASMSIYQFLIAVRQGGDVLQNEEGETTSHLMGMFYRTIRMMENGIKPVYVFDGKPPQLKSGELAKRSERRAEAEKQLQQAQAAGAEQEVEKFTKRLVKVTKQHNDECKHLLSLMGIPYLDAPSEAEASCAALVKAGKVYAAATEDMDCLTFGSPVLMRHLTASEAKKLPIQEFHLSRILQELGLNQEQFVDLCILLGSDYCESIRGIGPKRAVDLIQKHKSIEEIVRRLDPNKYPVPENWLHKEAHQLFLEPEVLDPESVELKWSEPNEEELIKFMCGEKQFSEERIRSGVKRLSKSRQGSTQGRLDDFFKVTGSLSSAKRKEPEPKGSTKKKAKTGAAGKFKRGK
#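 FEN1 at 10 nM, compound pretreatment for 15 min (room temperature), 50 nM final substrate to initiate; endpoint reads at 0 and 15 min; DMSO-only plates used as vehicle background.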
# PGK inhibitor: inhibitors of T. brucei phosphoglycerate kinase | P07378 | 380,000 compounds, 0.043% hits | Potency, µM (top dose mostly 57.5 µM), for inactives: top-dose activity change, negative = inhibition, usual class: inhibitors | PGK/GAPDH coupled, Kinase-Glo luminescence, 60 min; note: nearly all actives have a fitted effect of over 60% in size
#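 Recombinant glycosomal PGK reaction used 1,3-bisphosphoglycerate generated in-well by GAPDH (100nM final) in 100mM TEA pH 7.6, 5mM MgCl2, 0.01% Tween-20. After 60 minutes at room temperature, ATP was read by Kinase-Glo Plus luminescence end-point.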
# RECQ1 inh-1: RECQ1 (human) helicase inhibition; Potency, µM (series often up to 57.3 µM), inactives show top-dose activity, negative = inhibition, most hits filed as inhibitors; P46063; RECQ1 DNA unwinding, red fluorescence kinetic read; 240,000 compounds, 0.54% hits;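 note: plate controls were vehicle for no effect and no enzyme for full effect; nearly all actives have a fitted effect of over 30% in size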
#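 50 nM RECQ1T1 preincubated 15 min with compound in Tris pH 8.0 buffer with MgCl2, DTT, Tween-20 and 2.5 ug/ml poly(dI-dC); started with 200 nM TAMRA/BHQ-2 forked duplex and 2 mM ATP. Unwinding read as fluorescence (525/598 nm), two reads 2 h apart.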
# BLM inh: blocks DNA unwinding by human BLM helicase; recombinant BLM DNA unwinding, fluorescence dequenching; 350,000 compounds, 0.2% hits; Potency, µM (series often up to 56.1 µM), for inactives: at the highest dose activity change, negative = inhibition, actives largely listed as inhibitors;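 note: plate controls were vehicle for no effect and no enzyme for full effect; nearly all actives have a fitted effect of over 35% in size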
# APEX1 inh: blocks human APE1 abasic DNA cleavage. 350,000 compounds, 0.35% hits. AID 2517. Potency, µM (top dose mostly 65.8 µM), without a hit: at the highest dose activity change, negative = inhibition, most hits filed as inhibitors. recombinant APE1, TAMRA/BHQ-2 abasic DNA cleavage fluorescence;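 note: plate controls were vehicle for no effect and reference inhibitor for full effect; nearly all actives have a fitted effect of over 55% in size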
#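 Enzyme (0.75 nM final) and test compound are incubated 15 min at room temperature before adding 50 nM quenched THF abasic-site duplex. Cleavage dequenches TAMRA, followed at 525/598 nm over three reads one minute apart.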
# RECQ1 conf: confirmation of human RECQ1 helicase inhibitors; shares compounds with RECQ1 inh-1; RECQ1 helicase DNA unwinding, fluorescence; Potency, µM (series often up to 229 µM), for inactives: at the top dose activity change, negative = inhibition, most hits filed as inhibitors; 610 compounds, 28% hits; note: nearly all actives have a fitted effect of over 45% in size
# ADP FP counter: displaces ADP in a fluorescence polarization counter-screen for RECQ1 hits | shares compounds with RECQ1 inh-1 | ADP fluorescence polarization displacement counterscreen | Potency, µM (series often up to 228 µM), inactives show at the top dose activity change, negative = inhibition, actives largely listed as inhibitors | 530 compounds, 27% hits | AID 2711; note: nearly all actives have a fitted effect of over 45% in size
# RECQ1 inh-2: RECQ1 helicase inhibition confirmed, round 2; Potency, µM (highest dose often 119 µM), for inactives: at the highest dose activity, negative = inhibition, most hits filed as inhibitors; shares compounds with RECQ1 inh-1; 1,100 compounds, 15% hits; recombinant RECQ1 DNA unwinding, red fluorescence; note: nearly all actives have a fitted effect of over 50% in size
# Starred values were filed as active, the others as inactive; i = inactive; ? = inconclusive; . = no result given; [ ] = dose if it differs, or a comment. This is a sample that favours compounds with a hit; in the whole collection about 0.74% have one here. Calls come from the whole dose curve; as a rule, active = well fitted curve in the direction sought with a large enough effect; inconclusive = small, poorly fitted or top-dose-only effect, or another doubt; inactive = no such curve, though single readings can be large; an effect the other way counts as inactive or inconclusive. Unless noted, % is set by controls: 0 for no effect and ±100 for the full control effect; potency is the fitted concentration of half-maximal effect.
SMILES,FEN1 inh,PGK inhibitor,RECQ1 inh-1,BLM inh,APEX1 inh,RECQ1 inh-2,others
CCOc1ccccc1/C=C(\NC(=O)c1ccccc1)C(=O)NCCC(=O)O,2%,0%,-16%,6%,-3%,.,RECQ1 conf=0%;ADP FP counter=2%
COc1ccc(-c2csc(N3CCN(c4cc(C)nc5ccccc45)CC3)n2)cc1OC,-21%,1%,14µM*,-5%,?,-11%,RECQ1 conf=-3%[114 µM];ADP FP counter=?
CCOc1ccc(-c2nc(C#N)c(N3CCN(C)CC3)o2)cc1,-6%,.,i,1%,-1%,.,
O=C(CN(C(=O)CCC(=O)Nc1ccccn1)c1cccc(F)c1)NCc1ccco1,13%,8%,.,-2%,5%,.,
COC(=O)c1ccccc1NC(=O)Cn1c(=O)cc(-c2ccccc2)c2c(C)nn(C)c21,1%,-5%,.,-9%,.,.,
CCCN1C(=O)/C(=C/C=C2\N(CC)c3ccccc3C2(C)C)SC1=S,?,-3%,i,-5%,-3%,.,
C[C@@H](C(=O)OCn1nnc2ccccc2c1=O)N1C(=O)C2CCCCC2C1=O (stereo not given in full),1%,-1%,-10%,-2%,-7%,.,
COCCCNC(=O)c1ccc2c(c1)ncn2-c1ccc(C)cc1C,16%,9%,.,-2%,60%,.,
CC1(OC(=O)C2CCCC2)C(=O)C=C2C=C3CCCN3C=C2C1=O (stereo not given),.,.,i[11.5 µM],-6%[12.4 µM],2%[12.4 µM],.,
O=C(O)CCC(=O)N1N=C(c2cccs2)CC1c1ccc(Br)cc1 (stereo not given),-13%,.,.,-1%,33%,.,
Cc1cccc(-n2cnc3c(c2=O)c2nc4ccccc4nc2n3Cc2ccco2)c1,8%,-2%,-13%,-21%,-1%,.,
O=C(CSc1nnc(-c2ccncc2)n1Cc1ccco1)Nc1nc(-c2ccccc2)cs1,-6%,5%,i,-10%,-5%,.,RECQ1 conf=-16%;ADP FP counter=41%
COc1cc(O)c2c(c1)OC(C)(C)CC2=O,-4%,i,-17%,-4%,1%,.,
Cn1cnc(C(=O)N2CCc3ccccc3C2)c1C(=O)N1CCc2ccccc2C1,0%,i,.,.,47%,.,
CN1C(=S)N(c2cccnc2)C(=O)/C1=C\c1ccc(N(C)C)cc1,-5%,-12%,i,4%,13%,.,
N[C@]1(C(=O)O)CCc2cc(C(=O)O)ccc21,.,.,16%,-9%,?,.,
C=CCc1cccc(/C=N/NC(=O)CN2CCN(Cc3ccccc3)CC2)c1O,.,.,22µM*,-24%,19%,.,RECQ1 conf=?;ADP FP counter=11µM*
Cc1[nH]c(=O)c(C(=O)/C=C/c2ccccc2F)c2c1CCCC2,-4%,-6%,32µM*,-7%,13%,?,
COc1c(-c2coc3cc4c(cc3c2=O)CC(O)C(C)(C)O4)ccc2c1C=CC(C)(C)O2 (stereo not given),.,.,-5%,-19%,13%,.,
O=C1CCc2cc(S(=O)(=O)NC(C(=O)Nc3ccc(F)cc3)c3ccccc3)ccc2N1 (stereo not given),14%,3%,.,-4%,.,.,
COc1ccc(-n2c(O)c(/C=N/NS(=O)(=O)c3cc(C)ccc3C)c3ccccc3c2=O)cc1OC,?,-4%,14µM*,-17%,?,50µM*,
COc1ccc2c(C(=O)CN3CCN(c4ccccc4)CC3)c[nH]c2c1,-7%,5%,?,-2%,3%,-18%,
O=C(CCCCn1c(=O)c2ccccc2n(Cc2ccccc2F)c1=O)NC1CCN(Cc2ccccc2)CC1,1%,-2%,-4%,5%,-3%,.,
CCn1c(SCC(=O)c2cc(C)n(CC3CCCO3)c2C)nc2ccccc21 (stereo not given),-13%,i,40µM*,-17%,-6%,-7%,

# High-throughput results deposited in PubChem BioAssay by National Center for Advancing Translational Sciences (NCATS).
